For 5 compounds, outcome and AC50 results are on record in PubChem BioAssay (EPA / NIEHS).

“And” between values parts separate entries of the source, which are not always exact repeats. Equal values may be shown once. A structure can be active in one record and inactive in another. The source made the active and inactive calls. The calls were made as follows: active = hit-call score of the fitted dose curve at least 0.9, where 1 is the maximum; inactive = score below 0.9.

As usually defined, the AC50 is the concentration at which the activity in the assay is half-maximal.

Read-out in assay [1]: Interleukin-1 alpha (IL1a), IL1A (gene 3552)
Kind of assay: BSK_KF3CT_IL1a: BioMAP Diversity Plus: KF3CT Assay for Interleukin-1 alpha (IL1a) Biomarker Activity (AID 2283070). To be noted: primary human keratinocytes with fibroblasts; actives raise or lower the signal. An outline of the steps:
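Chemicals were dosed onto co-cultured human keratinocytes and foreskin fibroblasts, IL-1a was quantified by ELISA at 24 h, and activity was fitted in both directions relative to DMSO controls.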

Read-out in assay [2]: TIMP metallopeptidase inhibitor 2 (TIMP2), TIMP2 (gene 7077)
The assay is described as follows: BSK_KF3CT_TIMP2: BioMAP Diversity Plus: KF3CT Assay for TIMP metallopeptidase inhibitor 2 (TIMP2) Biomarker Activity (AID 2283071). The settings on record: primary human keratinocytes with fibroblasts; actives raise or lower the signal. An outline of the steps:
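Cells: human keratinocytes co-cultured with foreskin fibroblasts. Treat with chemical, 24 h. Measure TIMP-2 by ELISA; fit curves bidirectionally vs DMSO baseline.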

Read-out in assay [3]: Transforming growth factor beta 1 (TGFb1), TGFB1 (gene 7040)
Kind of assay: BSK_KF3CT_TGFb1: BioMAP Diversity Plus: KF3CT Assay for Transforming growth factor beta 1 (TGFb1) Biomarker Activity (AID 2283072). The settings on record: primary human keratinocytes with fibroblasts; actives raise or lower the signal. An outline of the steps:
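Primary human skin cells (keratinocytes, foreskin fibroblasts) were co-cultured, exposed to test chemical and sampled at 24 h. TGF-b1 levels were measured by ELISA and fitted bidirectionally relative to DMSO.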

Read-out in assay [4]: C-C motif chemokine 2 (Homo sapiens) (UniProt P13500)
Kind of assay: BSK_KF3CT_MCP1: BioMAP Diversity Plus: KF3CT Assay for Monocyte Chemoattractant Protein 1 (MCP1/CCL2) Biomarker Activity (AID 2283073). To be noted: primary human keratinocytes with fibroblasts; actives raise or lower the signal. An outline of the steps: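 Keratinocytes and foreskin fibroblasts were co-cultured, dosed with chemical, and sampled 24 h later. MCP-1 was quantified by ELISA, and the endpoint was analyzed with bidirectional fitting using DMSO as negative control.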

Read-out in assay [5]: Matrix Metallopeptidase 9 (MMP9), MMP9 (gene 4318)
Kind of assay: BSK_KF3CT_MMP9: BioMAP Diversity Plus: KF3CT Assay for Matrix Metallopeptidase 9 (MMP9) Biomarker Activity (AID 2283074). The settings on record: primary human keratinocytes with fibroblasts; actives raise or lower the signal. An outline of the steps: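 Human keratinocyte/foreskin fibroblast co-culture; compound added; 24 h; MMP-9 by ELISA; bidirectional fit vs DMSO baseline.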

Read-out in assay [6]: urokinase plasminogen activator (uPA), PLAU (gene 5328)
Kind of assay: BSK_KF3CT_uPA: BioMAP Diversity Plus: KF3CT Assay for urokinase plasminogen activator (uPA) Biomarker Activity (AID 2283075). The settings on record: primary human keratinocytes with fibroblasts; actives raise or lower the signal. An outline of the steps:
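ELISA readout of uPA, analyzed for signal gain or loss relative to DMSO, from a human primary keratinocyte–foreskin fibroblast co-culture measured 24 h after chemical treatment.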

Read-out in assay [7]: E-selectin (Homo sapiens) (UniProt P16581)
The assay is described as follows: BSK_LPS_Eselectin: BioMAP Diversity Plus: LPS Assay for Eselectin Biomarker Activity (AID 2283077). To be noted: primary human HUVEC with PBMC; actives raise or lower the signal. An outline of the steps:
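Signal of E-selectin, detected by ELISA, served as the endpoint; cells were umbilical vein endothelium with PBMC, read 24 h after treatment. DMSO defined baseline, and both increases and decreases were fitted.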

Read-out in assay [8]: Interleukin-8 (IL8), CXCL8 (gene 3576)
The assay is described as follows: BSK_LPS_IL8: BioMAP Diversity Plus: LPS Assay for Interleukin-8 (IL8) Biomarker Activity (AID 2283078). To be noted: primary human HUVEC with PBMC; actives raise or lower the signal. Put shortly: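 Endothelial cells and PBMC from human donors are co-cultured, treated with chemicals and LPS, then assayed for IL-8 by ELISA after 24 h. Parallel SRB staining (0.1% SRB after 10% TCA fixation, 560 nm) flags cytotoxicity.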

The nature of assay [9]: BSK_LPS_SRB: Viability Assessment in the BioMAP Diversity Plus: LPS Assay (AID 2283079).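 Also: total protein by sulforhodamine B absorbance as a cytotoxicity measure; measured one day after compound addition; fitted in both directions against DMSO so loss or gain of signal counts.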 The settings on record: primary human HUVEC with PBMC. Put shortly: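 Overt cytotoxicity was gauged by sulforhodamine B total-protein staining in a primary human vascular endothelial and mononuclear cell co-culture 24 h post-dosing. Activity was fitted in both directions relative to DMSO.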

Read-out in assay [10]: Monocyte Chemoattractant Protein-1 (MCP1), CCL2 (gene 6347)
The assay is described as follows: BSK_LPS_MCP1: BioMAP Diversity Plus: LPS Assay for Monocyte Chemoattractant Protein-1 (MCP1) Biomarker Activity (AID 2283081).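 As to AC50: secreted MCP-1 protein quantified by ELISA in culture supernatant.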 The settings on record: primary human HUVEC with PBMC; actives raise or lower the signal. An outline of the steps: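 LPS-stimulated HUVEC/PBMC co-culture; chemical, 24 h; MCP-1 by ELISA; bidirectional fit vs DMSO; cytotoxicity via SRB (0.1% stain, 10% TCA fix, 560 nm) in parallel wells.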

Read-out in assay [11]: Tissue Factor, F3 (gene 2152)
Kind of assay: BSK_LPS_TissueFactor: BioMAP Diversity Plus: LPS Assay for Tissue Factor Biomarker Activity (AID 2283084). To be noted: primary human HUVEC with PBMC; actives raise or lower the signal. Put shortly:
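In this co-culture system of umbilical vein endothelium with PBMC, stimulated with LPS, cell-surface CD142 is detected by ELISA at 24 h. Endpoint values derive from bidirectional fitting, DMSO serving as baseline.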

Read-out in assay [12]: Tumor necrosis factor (Homo sapiens) (UniProt P01375)
The assay is described as follows: BSK_LPS_TNFa: BioMAP Diversity Plus: LPS Assay for Tumour Necrosis Factor alpha (TNFa) Biomarker Activity (AID 2283085). The settings on record: primary human HUVEC with PBMC; actives raise or lower the signal. An outline of the steps: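 Read-out is ELISA of TNFa in primary human endothelial cell–PBMC co-cultures at 24 h after compound. Activity in either direction was fitted against DMSO.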

Read-out in assay [13]: CD38, CD38 (gene 952)
The assay is described as follows: BSK_SAg_CD38: BioMAP Diversity Plus: SAg Assay for CD38 Biomarker Activity (AID 2283087). The settings on record: primary human HUVEC with PBMC; actives raise or lower the signal. Put shortly:
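Human HUVEC plus PBMC co-culture stimulated with superantigen; CD38 measured by ELISA 24 h after chemical dosing. Fluorescence read-out, bidirectional fit against DMSO; cytotoxicity tracked in parallel by SRB and Alamar Blue.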

Read-out in assay [14]: CD40, CD40 (gene 958)
Kind of assay: BSK_SAg_CD40: BioMAP Diversity Plus: SAg Assay for CD40 Biomarker Activity (AID 2283088). The settings on record: primary human HUVEC with PBMC; actives raise or lower the signal. Put shortly: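 Fluorescence ELISA read-out of CD40 from umbilical vein endothelium plus peripheral blood mononuclear cells, sampled 24 h after dosing. Values come from bidirectional curve fitting with DMSO as baseline.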

Read-out in assay [15]: CD69, CD69 (gene 969)
Kind of assay: BSK_SAg_CD69: BioMAP Diversity Plus: SAg Assay for CD69 Biomarker Activity (AID 2283089).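 As to AC50: cell surface CD69 protein quantified by ELISA with fluorescence detection.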 To be noted: primary human HUVEC with PBMC; actives raise or lower the signal. Put shortly: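 Primary human vascular co-culture (umbilical vein endothelium with peripheral blood mononuclear cells) exposed to test chemical for 24 h. CD69 levels quantified by fluorescence ELISA; DMSO served as negative control for bidirectional fitting.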

Read-out in assay [16]: CD40, CD40 (gene 958)
The assay is described as follows: BSK_LPS_CD40: BioMAP Diversity Plus: LPS Assay for CD40 Biomarker Activity (AID 2283076). The settings on record: primary human HUVEC with PBMC; actives raise or lower the signal. Put shortly:
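CD40 signal, measured by ELISA, is fitted in both directions relative to DMSO vehicle. The system is an LPS-driven human vascular primary co-culture of endothelial cells and PBMC, sampled 24 h after compound addition.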

Read-out in assay [17]: Vascular cell adhesion molecule 1 (VCAM1), VCAM1 (gene 7412)
The assay is described as follows: BSK_LPS_VCAM1: BioMAP Diversity Plus: LPS Assay for Vascular cell adhesion molecule 1 (VCAM1) Biomarker Activity (AID 2283086). The settings on record: primary human HUVEC with PBMC; actives raise or lower the signal. An outline of the steps:
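HUVEC + PBMC co-culture, LPS system; compound 24 h; VCAM-1 by ELISA; bidirectional fit vs DMSO control; parallel SRB (0.1%, TCA-fixed, 560 nm) for cytotoxicity.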

E-selectin (Homo sapiens), sequence (P16581 whole entry, looked up): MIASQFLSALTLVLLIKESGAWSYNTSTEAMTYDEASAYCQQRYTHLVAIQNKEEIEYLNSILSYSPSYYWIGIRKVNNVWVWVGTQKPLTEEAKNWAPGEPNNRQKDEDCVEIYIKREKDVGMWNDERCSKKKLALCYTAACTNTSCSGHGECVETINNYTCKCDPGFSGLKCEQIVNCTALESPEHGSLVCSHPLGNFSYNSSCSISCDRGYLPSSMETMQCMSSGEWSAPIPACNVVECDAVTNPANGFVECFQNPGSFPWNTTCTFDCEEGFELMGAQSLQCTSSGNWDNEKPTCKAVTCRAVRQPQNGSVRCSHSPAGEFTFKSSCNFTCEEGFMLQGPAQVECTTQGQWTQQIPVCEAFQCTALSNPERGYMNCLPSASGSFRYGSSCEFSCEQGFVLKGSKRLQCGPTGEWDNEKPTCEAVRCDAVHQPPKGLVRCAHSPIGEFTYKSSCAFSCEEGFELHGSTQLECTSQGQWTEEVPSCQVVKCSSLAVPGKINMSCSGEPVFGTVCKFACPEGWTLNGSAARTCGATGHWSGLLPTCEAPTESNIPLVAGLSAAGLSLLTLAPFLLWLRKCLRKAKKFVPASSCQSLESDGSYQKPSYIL
Tumor necrosis factor (Homo sapiens), sequence (P01375 whole entry, looked up): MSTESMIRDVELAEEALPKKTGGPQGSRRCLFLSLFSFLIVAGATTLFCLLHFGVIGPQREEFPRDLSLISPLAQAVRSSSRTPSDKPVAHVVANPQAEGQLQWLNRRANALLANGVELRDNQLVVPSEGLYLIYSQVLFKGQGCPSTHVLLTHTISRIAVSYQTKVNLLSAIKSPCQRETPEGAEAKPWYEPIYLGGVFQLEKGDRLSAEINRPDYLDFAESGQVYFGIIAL

Turning to `O=C1OC2(c3ccc(O)cc3Oc3cc(O)ccc32)c2ccccc21`, the outcome in assay [1], in [2], in assay [3], in assay [4], in [5] and in assay [6] was inactive. Moreover, the result in assay [7], in [8], in assay [9], in assay [10], in assay [11] and in assay [12] was inactive. Moreover, the result in [13], in assay [14] and in assay [15] was inactive.

In the case of `c1ccc2c(c1)-c1ccc3ccc4cccc5cc-2c1c3c45`, the result in assay [1], in assay [3], in [5], in assay [6], in assay [7] and in [8] was inactive. The outcome in assay [9] and in assay [12] was inactive. Further, the half-maximal activity concentration (AC50) in [2] is 0.825 µM (active); in [4] it was 0.238 µM (active); in [10], 2.71 µM (active); in [13], 6.08 µM (active); in assay [14], 1.98 µM (active); in [15] it was 1.98 µM (active).

For the compound `CCCO[Si](OCCC)(OCCC)OCCC`, the result in assay [1], in assay [2], in assay [4], in assay [5], in assay [6] and in [16] was inactive. In addition, the result in assay [7], in assay [8], in assay [9], in assay [10], in [12] and in [17] was inactive. Further, the result in assay [13], in assay [14] and in assay [15] was inactive. For the same compound, the half-maximal activity concentration (AC50) in assay [8] was 3.97 µM (active).

Regarding `O=C(O)C(F)(F)C(F)(F)C(F)(F)C(F)(F)C(F)(F)C(F)(F)C(F)(F)C(F)F`, the result in [1], in [2], in assay [4], in assay [5], in assay [6] and in assay [7] was inactive. Also, the outcome in [9], in assay [10], in assay [12], in assay [13], in [14] and in assay [15] was inactive. Moreover, the concentration at half-maximal activity (AC50) in assay [8] is 8.81 µM (active) and 17.9 µM (active).

Take `O=C(O)C(F)(F)OC(F)(F)C(F)(F)OC(F)(F)C(F)(F)C(F)(F)C(F)(F)F`: the result in assay [1], in [2], in assay [4], in [5], in assay [6] and in [7] was inactive. Moreover, the result in assay [8], in assay [9], in [10], in assay [12], in assay [13] and in [14] was inactive. Moreover, the result in [15] was inactive. The concentration at half-maximal activity (AC50) is 51 µM (active) in assay [9], 41.9 µM (active) in assay [13], 44 µM (active) in [14] and 34.2 µM (active) in assay [15].
